# Records with an inconclusive call do not appear. Calls of active or inactive are those of the source. The call rests on the fitted dose curve; in most records, active means well fitted activation curve with a large enough effect in the repeat runs; inconclusive means weak or mixed curves; inactive means flat fitted curve, though single readings scatter.
# Assay: A CellTox Green Cytotoxicity Assay to monitor cytotoxicity in HEK293 cells - 16 hour (AID 1224888); further: nearly all actives have a fitted effect of over 35% in size
# Settings: CellTox Green fluorescence; series mostly up to 76.8 µM; activity change: at the top concentration
# Text: National Center for Advancing Translational Sciences [NCATS]
# NIH Chemical Genomics Center [NCGC]
# U.S. Environmental Protection Agency [EPA]
# National Institutes of Environmental Health Sciences [NIEHS]
# National Toxicology Program [NTP]
# Cell-based models are critical for drug discovery. Determining the natural cytotoxic effects resulting from test compounds is an essential research activity. A CellTox Green Cytotoxicity Assay to monitor cytotoxicity in real time of continues cell culture during 40 hours of the compound treatment was used to screen Tox21 10K library compounds in Hek293 cells. CellTox Green Cytotoxicity Assay is a nonlytic, homogeneous, biofluorescent method to measure cytotoxicity in cell culture after experimental manipulation. The assay system uses a proprietary asymmetric cyanine dye that is excluded from viable cells but preferentially stains the dead cell's DNA. […] Viable cells produce no appreciable increases in fluorescence. Therefore, the fluorescence signal produced by the binding interaction with dead cell DNA is proportional to cytotoxicity.
# The mixture of Hek293 cell suspension and reagents were dispensed at 600cells/6 ul/well in 1536-well tissue culture treated black solid bottom plates using a Multidrop dispenser. After the assay plates were incubated at a 37 C/5% CO2 incubator for 5 hours, 23 nL of compounds dissolved in DMSO, positive and negative controls was transferred to the assay plate by a pintool work station. The plates were incubated at 37 C for 40 hours. The fluorescence intensity were measured at 0h, 8h, 16h, 24h, 32h and 40h time points using ViewLux plate reader during compound treatment.
# On the % scale 0 is the no-effect control and ±100 the full control effect.
Structure (SMILES),activity change,Potency
CCC(=O)c1ccc(Cl)cc1,-23.5% (inactive),–
CNC(=O)Oc1ccccc1C(C)C,2.23% (inactive),–
COP(=O)(OC)O/C(C)=C/C(=O)N(C)C,-9.11% (inactive),–
CC(C)(C1CCC(O)CC1)C1CCC(O)CC1 (stereo not given),0.879% (inactive),–
O=C(O)c1c(Cl)ccc2cc(Cl)cnc12,-3.48% (inactive),–
CCOC(=O)COc1ccc(Cl)cc1Cl,3.59% (inactive),–
N=C(N)[Se],-5.78% (inactive),–
C=CCN1CC[C@]23CCCC[C@H]2[C@H]1Cc1ccc(O)cc13,"-6.88% [at 35.3 µM, stronger effect = higher value] (inactive)",–
CCCC[N+](=O)[O-],-8.82% (inactive),–
C/C(=N\NC(=O)Nc1cc(F)cc(F)c1)c1ncccc1C(=O)O,–,inactive
O=C(Cl)c1ccccc1,4.51% (inactive),–
Cn1c(N)nc2c3cccnc3ccc21,-11.8% (inactive),–
O=C(Cl)C(Cl)(Cl)Cl,-5.89% (inactive),–
O=CCCl,-14.6% (inactive),–
CC(=O)OCC1=C(C(=O)O)N2C(=O)[C@@H](N)[C@H]2SC1,"2.87% [at 15.8 µM, stronger effect = higher value] (inactive)",–
CCOP(=S)(OCC)SCCl,8.05% (inactive),–
N#CC(Br)(Br)C(N)=O,-7.4% (inactive),–
O=C(O)C(F)(F)C(F)(F)C(F)(F)C(F)(F)C(F)(F)C(F)(F)F,-12.3% (inactive),–
CCC(C)C(C)(COC(N)=O)COC(N)=O (stereo not given),"-6.19% [at 35.3 µM, stronger effect = higher value] (inactive)",–
ClCOCCl,-4.61% (inactive),–

Structure (SMILES),activity change,Potency
Clc1nc(Cl)nc(Nc2ccccc2Cl)n1,2.54% (inactive),–
CC(=NC#N)N(C)Cc1ccc(Cl)nc1,0.38% (inactive),–
CCN1CCCC1CNC(=O)C(O)(c1ccccc1)c1ccccc1 (stereo not given),"-6.68% [at 35.3 µM, stronger effect = higher value] (inactive)",–
N[C@@H]1C[C@H]1c1ccccc1,"-15% [at 35.3 µM, stronger effect = higher value] (inactive)",–
CCC(CC)(CNC(=O)CCCO)c1cccc(OC)c1,"-0.0658% [at 35.3 µM, stronger effect = higher value] (inactive)",–
CCOC(=O)CCl,-18.3% (inactive),–
CCN(CC)CCOC(=O)C(O)(c1ccccc1)c1ccccc1,"-0.629% [at 35.3 µM, stronger effect = higher value] (inactive)",–
CCOc1cc(OP(=S)(OC)OC)nc(CC)n1,-10.7% (inactive),–
CCN(CCO)CCn1c(Cc2ccccc2)nc2c1c(=O)n(C)c(=O)n2C,"2.64% [at 35.3 µM, stronger effect = higher value] (inactive)",–
NC(=O)OCCCc1ccccc1,"0.17% [at 35.3 µM, stronger effect = higher value] (inactive)",–
CS(=O)(=O)Cl,-4.74% (inactive),–
CS(=O)(=O)c1ccc(C(=O)C2C(=O)CCCC2=O)c(Cl)c1COCC(F)(F)F,1.19% (inactive),–
CC(Cc1ccccc1)NCCCCl (stereo not given),"-1.39% [at 35.3 µM, stronger effect = higher value] (inactive)",–
CC(C)c1ccc(O)cc1,-1.08% (inactive),–
CC(C)(C)NC[C@H](O)c1ccc(O)cc1Cl,"1.1% [at 35.3 µM, stronger effect = higher value] (inactive)",–
CCCC(C)(COC(N)=O)COC(N)=O,-4.44% (inactive),–
CC(C)N(Cc1ccccc1)C(=O)C(C)(C)C,0.179% (inactive),–
O=C(Cl)C(Cl)Cl,-10.4% (inactive),–
Clc1cc2c(cc1Cl)Oc1cc(Cl)c(Cl)cc1O2,"-25.8% [at 0.29 µM, stronger effect = higher value] (inactive)",–
CC1NCCOC1c1ccccc1 (stereo not given),"0.881% [at 35.3 µM, stronger effect = higher value] (inactive)",–

# Reference: PubChem BioAssay (Tox21)
